Data taken from ChEMBL document CHEMBL3988442, “University of Dundee, Small-Polar-MMV Screening Library” (2021).

molecular target: T1, Aspartate--tRNA(Asp/Asn) ligase (Mycobacterium tuberculosis (strain ATCC 25618 / H37Rv)) (UniProt P9WFW3); experiment: Assay for Asp RNA synthetase-1 from Mycobacterium tuberculosis; type: functional; design: scale not given: in the data most compounds retested in dose-response had high values; conditions: 30 µM
T1 sequence (whole entry): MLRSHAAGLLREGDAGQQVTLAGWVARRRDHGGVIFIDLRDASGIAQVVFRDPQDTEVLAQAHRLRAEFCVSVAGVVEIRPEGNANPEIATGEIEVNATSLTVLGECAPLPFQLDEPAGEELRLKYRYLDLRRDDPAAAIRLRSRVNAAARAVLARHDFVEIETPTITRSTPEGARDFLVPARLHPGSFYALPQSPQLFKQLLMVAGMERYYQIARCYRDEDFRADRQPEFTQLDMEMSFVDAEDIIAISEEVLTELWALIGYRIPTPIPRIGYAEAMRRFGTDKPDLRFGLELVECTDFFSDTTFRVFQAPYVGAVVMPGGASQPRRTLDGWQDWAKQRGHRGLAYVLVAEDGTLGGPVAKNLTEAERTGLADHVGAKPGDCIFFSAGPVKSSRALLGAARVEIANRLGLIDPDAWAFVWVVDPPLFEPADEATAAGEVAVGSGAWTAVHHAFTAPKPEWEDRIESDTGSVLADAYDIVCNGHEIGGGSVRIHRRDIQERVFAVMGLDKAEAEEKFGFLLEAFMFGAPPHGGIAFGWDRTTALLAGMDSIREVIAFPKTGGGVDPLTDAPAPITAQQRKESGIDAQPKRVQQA

Going from `Cc1ccc2c(c1)c(CNC(=O)C1CC(=O)N(C3CCCC3)C1)nn2C` (stereo not given) to `CC(=O)NCC1CCN(C(=O)c2csc(-c3ccc(C)cc3C)n2)CC1`, the Percent Effect rises from 4.05% to 5.3%.

First: O=C1COC2(CCN(Cc3cccs3)CC2)CN1c1ccccc1
Second: COc1ccccc1CN1CC[C@]2(C[C@H](OC)CO2)C1
The Percent Effect of the first is lower: -2.62% for the first, -1.25% for the second.

Compared with `CC(C)CC(CNC(=O)NCc1cc[nH]n1)N1CCOCC1` (stereo not given), `Cc1nc(CN2CCn3cc(CNC(=O)C4CCC4)nc3C2)cs1` is higher in Percent Effect: -6.68% for the first, 11% for the second.

Going from `CCCOCC(=O)NS(=O)(=O)c1ccc2c(c1)OCCCO2` to `CS(=O)(=O)c1ccc(CNC2CCCN(c3cccnn3)C2)cc1` (stereo not given), the Percent Effect falls from 1.8% to -4.64%.

Compared with `c1cncc(-c2nccc(CN3CCCC3)n2)c1`, `O=C(c1ccc(-n2cccn2)nc1)N1CCCN(c2cccnn2)CC1` is lower in Percent Effect: 2.87% for the first, -4.61% for the second.

First: CC(=O)c1sc(Nc2ccc(Cl)cn2)nc1C
Second: CCOC1CCN(C(=O)c2cnn(-c3ccccc3Cl)c2)CC1
The Percent Effect of the first is higher: 6.71% for the first, 2.29% for the second.

Going from `c1nc2n(n1)CC(NCc1nc(-c3ccsc3)no1)CC2` (stereo not given) to `Cc1nc(CN(C)C2CCCN(c3cccnn3)C2)no1` (stereo not given), the Percent Effect falls from 4.69% to -6.37%.

Compared with `Cn1ncc2c(NCCC34CCCN3CCC4)nc(C3CCCC3)nc21`, `CC(C)(C)c1nnc(CN2CCOC(Cn3cncn3)C2)o1` (stereo not given) is lower in Percent Effect: 8.28% for the first, 0.0111% for the second.

Compared with `O=C(NCC1CC1)[C@H]1C[C@H]2OCC[C@H]2N(Cc2ccsc2)C1`, `Cn1cnc2c1C(COCC1CCOCC1)CN(C(=O)c1ccoc1)C2` (stereo not given) is lower in Percent Effect: 4.96% for the first, 2.22% for the second.

First: CCN(CCn1cccn1)Cc1nc(-c2ccccc2F)oc1C
Second: COc1ccccc1NC(=O)CSC1CCc2ccccc2NC1=O (stereo not given)
The Percent Effect of the first is higher: -0.808% for the first, -0.871% for the second.
